# Assay results: the supplement of paper PMC3334620
# Over roughly 33,000 sequences, “E-score (-0.5 to 0.5)” has its median near -0.013; the highest 2% begin near 0.3. The list comes from a sample in which the highest values are over-represented; it also holds similar and randomly drawn sequences.
# Biological target: T1, Msn1 (UniProt P22148)
# T1 sequence: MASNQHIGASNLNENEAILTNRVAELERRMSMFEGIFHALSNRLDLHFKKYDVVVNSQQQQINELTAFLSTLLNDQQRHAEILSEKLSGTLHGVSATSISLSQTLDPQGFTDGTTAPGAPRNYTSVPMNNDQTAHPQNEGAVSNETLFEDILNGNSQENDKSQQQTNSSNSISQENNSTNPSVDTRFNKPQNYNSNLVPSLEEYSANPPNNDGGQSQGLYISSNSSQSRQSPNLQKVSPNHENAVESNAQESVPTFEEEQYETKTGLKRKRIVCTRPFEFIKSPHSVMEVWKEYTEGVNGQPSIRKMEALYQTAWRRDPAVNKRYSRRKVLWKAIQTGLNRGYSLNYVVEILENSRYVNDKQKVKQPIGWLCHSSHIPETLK
# Test: PBM E-score (8-mer binding enrichment) (E-score (-0.5 to 0.5)); higher = stronger / more preferred TF binding
# Conditions: protein concentration: 200 nM; construct: GST-full length
# In short: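 For each ungapped eight-base word taken together with its reverse complement, the Universal PBM Analysis Suite assigned an E-score. Binding data came from GST-tagged yeast transcription factors, applied at about 100-200 nM, on universal all-10-mer Agilent arrays made double-stranded by primer extension. Fluorescent anti-GST marked bound protein, and scans were normalised with masliner.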
row,Sequence,PBM E-score
1,CTTATCTA,0.0318
2,AACTGAGT,-0.00489
3,ACGGTCAT,0.0534
4,AGGACAGG,0.28
5,CTCCTAAC,-0.278
6,ACCCGCGC,0.0994
7,ACCATGTC,0.218
8,ACCAGTCA,-0.0816
9,CACAAGTC,0.0697
10,CTCCTACA,-0.187
11,GCACCTTA,0.00327
12,AGGAAATC,0.0408
13,CGCAGACC,-0.123
14,CAGAATAC,0.0673
15,GGTGAGAC,0.0221
16,AGACACAC,0.133
17,GTCGATGA,-0.0803
18,TGTCTCAA,0.384
19,AACAGAGT,0.128
20,GGCCAAAA,0.00072
21,GCGGTCCC,-0.188
22,CTTGTTCA,-0.0388
23,ACGACACG,0.206
24,GGACTTCA,0.0504
25,CGAGCACG,-0.175

row,Sequence,PBM E-score
1,TCCTTAGA,0.117
2,CAAAACTG,0.127
3,TACAGAGA,-0.0201
4,AATACTCT,0.0619
5,CATTGTCC,0.456
6,CGTCGCAA,0.0166
7,CACATGTA,0.121
8,CTTTGGAC,0.262
9,AGTATGTC,0.353
10,AGCCATCC,-0.277
11,AATCCTTA,-0.134
12,ATGGACAG,0.251
13,TATTGGCA,0.0554
14,ACGACCTA,-0.0056
15,CCTCTCAG,-0.339
16,CGTGTCGC,0.202
17,CCTTTGAA,-0.154
18,ATCCCACA,-0.141
19,CTGGCCAA,-0.0295
20,ACATGGAC,0.326
21,ATAAGAGC,0.0327
22,CAGGTAGA,-0.142
23,CCATGTCG,0.239
24,AGTCGGAG,-0.189
25,CATTGTGC,0.0753

row,Sequence,PBM E-score
1,CGTTGTCA,-0.023
2,ACATATGC,-0.0219
3,ACAAAATC,0.352
4,TAGGGGCA,-0.254
5,TCTAGACA,0.332
6,CTACAAAA,0.0933
7,GGGACAAC,0.375
8,CCCTCGAG,-0.11
9,ACTGTCGG,-0.0418
10,AAATGGAC,0.338
11,CGCAGACG,0.0312
12,GGTGGATA,0.0155
13,ACCGAGAA,0.149
14,AAATGTAA,0.238
15,CTGTCCAC,0.184
16,CGACACAA,0.00596
17,AGGGGACC,-0.207
18,CGTTCGCC,-0.0525
19,ACATGGAT,0.162
20,GTACGAAA,0.249
21,AAATTCGT,0.256
22,GCTAGACA,0.212
23,ACGAGCTG,0.0278
24,ATACATAT,0.264
25,ATGTCACC,0.303

row,Sequence,PBM E-score
1,CCGGGATC,0.0583
2,ACTTGTCC,0.467
3,CTGTCAAA,0.0466
4,ACCGTCTA,-0.11
5,GCCGACGC,0.0201
6,ACAACGGA,0.304
7,ACAAACGA,0.331
8,CGCAAACA,0.143
9,CAGAATAA,0.0293
10,AGTCCCAA,0.17
11,ACATGTCC,0.48
12,ACTCCTCG,-0.00289
13,CCTCGAAG,0.0737
14,GTTGAGGA,-0.00729
15,AATATGTC,0.478
16,ATTGTCAG,0.218
17,CCATTTCA,-0.106
18,AAAGACAC,0.213
19,ATTATGTG,0.151
20,AGACAAAC,0.446
21,CGTTTCAG,0.176
22,CTGGGACA,0.444
23,AGGACTAA,0.309
24,CAACGTTG,0.128
25,ATTTGACG,0.15

row,Sequence,PBM E-score
1,TGAGACAA,0.397
2,CGGGTTGA,-0.255
3,AATGGACA,0.438
4,CTGAAAGC,0.0584
5,ACCATGGG,-0.161
6,TCGCAAGA,-0.177
7,TAAGCTCA,-0.0986
8,GTCTGAAA,0.241
9,ATACAATA,0.114
10,AGATGCGA,0.0645
11,GATAAGGC,0.0376
12,ACTAGGAC,0.426
13,CCGACAAA,0.42
14,CGATGCAC,-0.295
15,GACACACC,0.235
16,ATTAGGAA,-0.00879
17,AGTGGACA,0.389
18,CTTTGTGA,0.126
19,GACATTAA,0.431
20,CAAAGACC,-0.0488
21,AGTGGACC,-0.0955
22,GAATTGTC,0.392
23,TACTTCAA,0.16
24,ATATTGCC,0.0437
25,CGAAGATC,-0.0505

row,Sequence,PBM E-score
1,GGAGACAC,0.0421
2,ACCTCAGG,-0.129
3,CCATTGGC,-0.0912
4,AGCCTTCC,-0.323
5,GACATATC,0.451
6,AAAGACAG,0.193
7,CGTACAAG,0.0872
8,ATCCCTGC,-0.24
9,GTTGTCAA,0.0641
10,CAAATTTC,0.184
11,GACGGCTC,-0.211
12,GGTGTCGA,-0.0245
13,GCCGGACA,0.357
14,CGAGTGCG,0.0204
15,ATGGACCA,0.114
16,CTTTGTCA,0.311
17,TGTAGACA,0.261
18,ACCTGTCT,0.0544
19,CCGCTCAC,-0.22
20,ACGGACAC,0.344
21,GATGACTA,-0.0556
22,ACCGATAG,0.0834
23,CATAGACG,0.194
24,ACGTCCCG,0.0295
25,GAGGACCA,-0.184

row,Sequence,PBM E-score
1,AAACAAAC,0.192
2,ATTTGTCG,0.451
3,CATTATGC,-0.00798
4,AAGTCTAC,0.0709
5,TACAAAGA,0.208
6,GAAATCTA,-0.139
7,TGTCCACA,0.455
8,AGATTAAT,0.0857
9,GCCAGTCA,-0.117
10,ATGTCCGG,0.457
11,CGTACTAA,0.093
12,TGAGTGAA,-0.115
13,AACAAGCC,0.0265
14,CAATGCAG,-0.0326
15,CTTCCACC,-0.298
16,GCGAGATA,0.09
17,TGCAGGAA,0.0458
18,CGCGTGTC,0.344
19,GTCCGGAC,0.406
20,ACAAATTC,0.306
21,CGTCATAA,0.122
22,TTACAAAA,0.12
